Measured values reported in the supplement of paper PMC6555819.

Assays:
Assay in all cases: PBM binding z-score (relative to random genomic background probes); higher = stronger binding; sequences stand for … in GC…GCGATTGACAGCGTAGAATGAAGG
[1] = test system: FXR:RXRa (NR concentration 270 nM, RXRa partner concentration 90 nM)
Summary of the method: (§1)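 Ligand-free nuclear receptor dimers were applied to custom Agilent 4×180K protein-binding microarrays whose double-stranded probes carried direct-repeat seeds, single-nucleotide variants, half-site ablations and random human genomic background sequences in 34-nt variable regions. Incubation lasted 1 h. Binding z-scores were computed against the random background probes from regression-normalized fluorescence.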

[2] = test system: LXRa:RXRa (NR concentration 270 nM, RXRa partner concentration 90 nM)
Summary of the method: as §1

[3] = test system: LXRa homodimer (NR concentration 270 nM)
Summary of the method: as §1

[4] = test system: LXRb:RXRa (NR concentration 270 nM, RXRa partner concentration 90 nM)
Summary of the method: as §1

[5] = test system: LXRb homodimer (NR concentration 270 nM)
Summary of the method: as §1

[6] = test system: PPARa:RXRa (NR concentration 270 nM, RXRa partner concentration 90 nM)
Summary of the method: as §1

[7] = test system: PPARg:RXRa (NR concentration 180 nM, RXRa partner concentration 90 nM)
Summary of the method: as §1

[8] = test system: PPARg:RXRa 270nM:90nM, anti-RXR (NR concentration 270 nM, RXRa partner concentration 90 nM)
Summary of the method: as §1

[9] = test system: PPARg:RXRa 30nM:10nM, anti-RXR (NR concentration 30 nM, RXRa partner concentration 10 nM)
Summary of the method: as §1

[10] = test system: PPARg:RXRa 90nM:30nM, anti-RXR (NR concentration 90 nM, RXRa partner concentration 30 nM)
Summary of the method: as §1

[11] = test system: PPARg:RXRa DBDmut IVT, anti-RXR (DBD mutation: RXRa K156A/R161A, NR concentration 270 nM, RXRa partner concentration 90 nM)
Summary of the method: as §1

[12] = test system: PPARg:RXRa IVT, anti-PPARg (NR concentration 270 nM, RXRa partner concentration 90 nM)
Summary of the method: as §1

[13] = test system: PPARg DBDmut:RXRa IVT, anti-PPARg (DBD mutation: PPARg1 K132A/R137A, NR concentration 270 nM, RXRa partner concentration 90 nM)
Summary of the method: as §1

[14] = test system: PPARg DBDmut IVT, anti-PPARg (DBD mutation: PPARg1 K132A/R137A, NR concentration 270 nM)
Summary of the method: as §1

[15] = test system: PPARg homodimer (NR concentration 180 nM)
Summary of the method: as §1

[16] = test system: PXR:RXRa (NR concentration 270 nM, RXRa partner concentration 90 nM)
Summary of the method: as §1

[17] = test system: PXR homodimer (NR concentration 270 nM)
Summary of the method: as §1

[18] = test system: RARa:RXR (NR concentration 270 nM, RXRa partner concentration 90 nM)
Summary of the method: as §1

[19] = test system: RARa homodimer (NR concentration 270 nM)
Summary of the method: as §1

[20] = test system: RARb:RXRa (NR concentration 270 nM, RXRa partner concentration 90 nM)
Summary of the method: as §1

Sequence	PBM binding z-score [1]	PBM binding z-score [2]	PBM binding z-score [3]	PBM binding z-score [4]	PBM binding z-score [5]	PBM binding z-score [6]	PBM binding z-score [7]	PBM binding z-score [8]	PBM binding z-score [9]	PBM binding z-score [10]	PBM binding z-score [11]	PBM binding z-score [12]	PBM binding z-score [13]	PBM binding z-score [14]	PBM binding z-score [15]	PBM binding z-score [16]	PBM binding z-score [17]	PBM binding z-score [18]	PBM binding z-score [19]	PBM binding z-score [20]
CCTAGCAGGCCAGGGGCACTCAAGCATTTCGCTT	-0.742	-0.659	-0.647	-0.578	-1.19	-0.331	-0.281	-0.0349	-0.949	-0.765	0.0628	-0.609	-1.68	-1.6	-1.02	-0.801	-0.66	-0.684	-1.15	0.377
ACTATTAGTTGAGTCGAGGGCAACCGATAGGTTG	0.84	0.505	0.226	0.34	0.349	0.703	0.466	0.452	0.0326	0.43	0.363	0.962	0.679	0.368	0.693	1.34	0.315	0.785	0.945	1.14
TAGCCTACGTCAGATCGGGCCAGTATACGCTATA	-0.48	-0.971	-0.851	-1.01	-0.669	-0.78	0.214	-0.86	-0.34	-0.771	-1.07	-0.466	-1.21	0.256	-1.51	-0.718	-1.22	-0.618	-1.02	-0.507
TCATAGAGGTAAAAGGTGAAAGTCGGTGTGGTAA	1.97	1.96	-0.0856	2.03	-0.828	4.69	6.33	6.66	5.72	7.33	2.72	3.24	0.0344	-0.0644	0.851	2.07	-0.248	3.86	0.918	2.07
ATCTCTAGGTAACAAGTTCAGTGAGAGAGAGGAC	0.938	0.818	0.556	0.613	1.01	1.54	1.41	2.15	0.897	1.64	3.21	3.22	1.3	1.5	1.39	1.73	1.77	0.827	1.3	1.75
CCTAGCAGGCCAGGGTCACTGAAGCATTTCGCTT	2.08	1.76	-0.679	2.1	-1.29	3.35	0.613	1.95	-0.0383	1.16	0.0332	1.16	-1.43	-1.48	1.08	3.04	-0.468	3.83	-0.64	2.55
GATACAGGGTCAAAGCCAGAGTACGCGTATTGAT	7.15	4.59	0.214	3.97	0.158	5.59	5.42	5.39	2.26	4.25	2.68	3.63	1.47	0.035	2.25	3.75	0.314	4.76	0.583	4.03
CCTACTGGGCCATCAGATCATTGATATCAACGTT	-0.345	-0.391	-0.0851	-0.263	-0.349	0.662	1.01	1.49	0.163	1.28	4.57	3.97	0.261	0.0377	-0.139	-0.487	-0.238	-0.391	0.289	0.228
ACTATTAGTCGACTTAGGGCAACCGATACGACGC	-0.365	-0.211	-0.355	-0.374	0.47	-0.446	0.825	0.138	0.0617	0.0451	0.19	0.646	0.629	1.12	-0.309	-0.188	-0.351	0.128	-0.494	0.711
ACTATTAGTTGACTTGGGGCAACCGATACGACGC	0.435	0.287	0.238	0.754	1.05	-0.000395	0.902	0.242	0.327	0.389	0.684	0.607	1.18	1.45	0.367	0.156	0.385	0.245	0.466	0.789
TAGCCTAGGTCAGATCGGGCAAGTATACGCTATA	1.87	1.1	-0.305	0.779	-0.322	1.74	0.654	0.623	-0.284	0.343	0.264	1.08	-0.209	-0.848	-0.0891	0.344	-0.431	1.06	-0.377	2.99
ATCTCTAGGTATCAAGTTCAGTGAAAGAGAGGAC	0.749	0.772	0.719	0.674	1.24	0.806	0.577	1.44	0.214	1.15	0.507	1.03	1.04	1.12	0.949	1.05	2.18	0.725	1.18	1.59
CCTACTGGGCCACGACAGGTCATTGATTCAGTGA	0.777	2.99	1.75	1.48	-0.349	2.68	2.81	2.84	0.448	1.68	5.23	5.51	1.69	-0.106	0.946	1.97	0.00199	2.15	-0.183	2.01
